Laboratory results from PubChem BioAssay (Tox21).
Inconclusive results are not listed. Where a call stands in place of a potency, no number is given. More than one record can exist for a structure, and the calls need not agree. Activity calls are given as the source filed them. The call rests on the fitted dose curve; in most records, active means well fitted cell-killing curve with a large enough effect in the repeat runs; inconclusive means weak or mixed curves; inactive means no such curve, though single readings can be large or run the other way.

test: qHTS assay to identify small molecule agonists of the peroxisome proliferator-activated receptor delta (PPARd) signaling pathway - cell viability counter screen (AID 743211); conditions: PPARd-bla HEK293H viability, CellTiter-Glo luminescence, 17 h; series mostly up to 62.6 µM; further: nearly all actives have a fitted effect of over 55% in size
Text: U.S. Tox21 Program National Center for Advancing Translational Sciences [NCATS] NIH Chemical Genomics Center [NCGC] U.S. Environmental Protection Agency [EPA] National Institutes of Environmental Health Sciences [NIEHS] National Toxicology Program [NTP] U.S. Food and Drug Administration [FDA] Tox21 Assay Overview: The peroxisome proliferator-activated receptors (PPARs) are lipid-activated transcription factors of the nuclear receptor superfamily with three distinct subtypes namely PPAR alpha, PPAR delta (PPARd) and PPAR gamma. All these subtypes heterodimerizes with Retinoid X receptor (RXR) and have different physiological functions. […] To identify the compounds that activate PPAR-delta signaling, GeneBLAzer PPAR delta UAS-bla HEK293H cell line (Invitrogen, Carlsbad, CA, USA) containing a beta-lactamase reporter gene under the control of an Upstream Activator Sequence (UAS) was used to screen the Tox21 compound library. The cytotoxicity of the Tox21 compound library against the PPARd-bla cell line was tested in parallel by measuring the cell viability using CellTiter-Glo assay (Promega, Madison, WI) in the same wells.
Tox21 Assay Protocol Summary: PPARd-bla cells were dispensed at 3000 cells/6uL/well in 1536-well black wall/clear bottom plates using a Multidrop Combi (Thermo Fisher Scientific, Waltham, MA) dispenser. After the assay plates were incubated at 37 C and 5% CO2 for 5 h, 23 nL of compounds dissolved in DMSO, positive controls or DMSO only was transferred to the assay plate by a Pintool station (Kalypsys, San Diego, CA). The assay plates were incubated at 37C for 17 h. After 1 uL of LiveBLAzerTM B/G FRET substrate was added using a Bioraptr Flying Reagent Dispenser (FRD) workstation (Beckman Coulter, Indianapolis, IN, USA), the plates were incubated at room temperature for 2 h, and fluorescence intensity was measured by an Envision plate reader (PerkinElmer, Shelton, CT). For cell viability readout that measures cytotoxicity, 3 ul/well of CellTiter-Glo reagent was added into the assay plates using a Bioraptr FRD. After 30 min incubation at room temperature, the luminescence intensity in the plates was measured using a ViewLux plate reader (PerkinElmer).
Potency means the concentration at half of the fitted maximal effect.

Compound | Potency
CCCCCCCCCCCC(=O)[O][Sn]([CH2]CCC)([CH2]CCC)[O]C(=O)CCCCCCCCCCC | inactive
CCCCCCOC(=O)C(C)C | inactive
CCCCN(CCCC)C(=S)SSC(=S)N(CCCC)CCCC | inactive
CC[C@@H]([C@H](C)O)n1ncn(-c2ccc(N3CCN(c4ccc(OC[C@@H]5CO[C@@](Cn6cncn6)(c6ccc(F)cc6F)C5)cc4)CC3)cc2)c1=O | 29.8 µM (active)
CO/N=C1\CN(c2nc3c(cc2F)c(=O)c(C(=O)O)cn3C2CC2)CC1CN (stereo not given) | inactive
C=CCNc1nc(NCC=C)nc(N2CCN(C(c3ccc(F)cc3)c3ccc(F)cc3)CC2)n1 | inactive
O=C(CCCCCCCCC#CI)Oc1ccccc1 | inactive
O=C(O)Cc1ccc(-c2ccccc2)cc1 | inactive
C/C=C/C=C/CCCCCCCO | inactive
C[Si](NC1CCCCC1)(NC1CCCCC1)NC1CCCCC1 | inactive
C[Si]1(C)O[Si](C)(C)O[Si](C)(C)O1 | inactive
C[C@@H]1C[C@H]2[C@@H]3CCC4=CC(=O)C=C[C@]4(C)[C@@]3(F)[C@@H](O)C[C@]2(C)[C@H]1C(=O)CO | inactive
Cc1oncc1C(=O)Nc1ccc(C(F)(F)F)cc1 | 54.9 µM (active) and inactive
CCCCCCCC/C=C\CCCCCCCC(=O)OC | inactive
CN1CCN(c2c(F)cc3c(=O)c(C(=O)O)cn4c3c2OCN4C)CC1 | inactive
Cc1ccc(Nc2nccc(N(C)c3ccc4c(C)n(C)nc4c3)n2)cc1S(N)(=O)=O | inactive
COC(=O)c1cc(S(N)(=O)=O)ccc1OC | inactive
CN1Cc2cc(C(=O)N3CCC(C4CCNCC4)CC3)ccc2N[C@@H](CC(=O)O)C1=O | inactive
CCCCCCCCSCCO | inactive
O=C(O)C(Cc1cc(I)c(O)c(I)c1)c1ccccc1 (stereo not given) | inactive

Compound | Potency
CCc1cccc(N(C)C(N)=Nc2cccc3ccccc23)c1 | inactive
CC(C)=CC=O | inactive
Cc1ccc(/C=N/n2c(-c3ccccc3)csc2=S)cc1 | inactive
Cc1ccc(S)cc1 | inactive
COCC(O)CO (stereo not given) | inactive
CC(=O)[C@H]1CC[C@H]2[C@@H]3C[C@H](C)C4=CC(=O)CC[C@]4(C)[C@H]3[C@@H](O)C[C@]12C | inactive
OCCSc1ccccc1 | inactive
C=CC(C)=CCC=C(C)C | inactive
CCC(C(=O)OCCN(CC)CC)c1ccccc1 (stereo not given) | inactive
CC(C)C(=O)O | inactive
Cc1cnc(C)c(C)n1 | inactive
CCCCCCOC(=O)CCCCCCCC(=O)OCCCCCC | inactive
CC1=C(/C=C/C(C)=C\C=C\C(C)=C\C(=O)O)C(C)(C)CCC1 | inactive
Oc1cc(O)c(Cl)cc1Cl | inactive
CCOC(=O)/C=C/C(=O)O | inactive
CCC(C)=O | inactive
CC(Cl)C(Cl)Cl (stereo not given) | inactive
O=C(C(=O)c1ccccc1)c1ccccc1 | inactive
CC(=O)CC(c1ccc([N+](=O)[O-])cc1)c1c(O)c2ccccc2oc1=O (stereo not given) | inactive
CCCCC(CC)COC(=O)COc1ccc(Cl)cc1C (stereo not given) | inactive
